Assay results taken from the supplement of paper PMC8728848.
Only a selection was taken, and the strongest signals are over-represented in it overall.

Assays:
Assay in all cases: glycan array binding signal (z-score within array); higher = stronger binding
Conditions in all cases: glycan notation: IUPAC condensed, linker removed; mutation: D224N
[1] = target: Fuc(a1-2)Gal(b1-3)GlcNAc(b1-2)Man(a1-3)[Fuc(a1-2)Gal(b1-3)GlcNAc(b1-2)Man(a1-6)]Man(b1-4)GlcNAc(b1-4)GlcNAc
Procedure, shortened: (§1)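 The Consortium for Functional Glycomics database supplied 3228 glycan arrays, of which those lacking an available protein sequence were dropped. The binding signal, a within-array Z-score, was averaged across arrays of the same protein sequence and across linkers. Negative scores can be read as non-binding.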

[2] = target: Fuc(a1-2)Gal(b1-3)GlcNAc(b1-3)[Neu5Ac(a2-6)Gal(b1-4)GlcNAc(b1-6)]Gal(b1-4)Glc
Procedure, shortened: as §1

[3] = target: Fuc(a1-2)Gal(b1-3)GlcNAc6S
Procedure, shortened: as §1

[4] = target: Fuc(a1-2)Gal(b1-4)GlcNAc(b1-3)GalNAc
Procedure, shortened: as §1

[5] = target: Fuc(a1-2)Gal(b1-4)GlcNAc(b1-3)[Fuc(a1-2)Gal(b1-4)GlcNAc(b1-6)]GalNAc
Procedure, shortened: as §1

[6] = target: Fuc(a1-2)[Gal(a1-3)]Gal(b1-3)GalNAc
Procedure, shortened: as §1

[7] = target: Fuc(a1-2)[GalNAc(a1-3)]Gal(b1-3)GlcNAc
Procedure, shortened: as §1

[8] = target: Fuc(a1-2)[GalNAc(a1-3)]Gal(b1-4)GlcNAc(b1-3)Gal(b1-4)GlcNAc(b1-3)Gal(b1-4)GlcNAc
Procedure, shortened: as §1

[9] = target: Fuc(a1-3)[Gal(b1-4)]Glc6S
Procedure, shortened: as §1

[10] = target: Fuc(a1-3)[Gal(b1-4)]GlcNAc(b1-2)Man(a1-3)[Fuc(a1-3)[Gal(b1-4)]GlcNAc(b1-2)Man(a1-6)]Man(b1-4)GlcNAc(b1-4)[Fuc(a1-6)]GlcNAc
Procedure, shortened: as §1

[11] = target: Fuc(a1-3)[Gal(b1-4)]GlcNAc(b1-3)Gal(b1-4)[Fuc(a1-3)]GlcNAc(b1-3)Gal(b1-4)[Fuc(a1-3)]GlcNAc
Procedure, shortened: as §1

[12] = target: Fuc(a1-3)[Gal(b1-4)]GlcNAc(b1-6)GalNAc
Procedure, shortened: as §1

Gal(a1-2)Gal = target: Gal(a1-2)Gal
Procedure, shortened: as §1

Gal(a1-3)GalNAc = target: Gal(a1-3)GalNAc
Procedure, shortened: as §1

Gal(b1-3)GlcNAc(b1-2)Man = target: Gal(b1-3)GlcNAc(b1-2)Man
Procedure, shortened: as §1

[13] = target: Gal(b1-3)GlcNAc(b1-3)Gal(b1-4)GlcNAc(b1-6)[Gal(b1-3)GlcNAc(b1-3)]Gal(b1-4)Glc
Procedure, shortened: as §1

[14] = target: Gal(b1-4)GlcNAc(b1-3)Gal(b1-4)GlcNAc(b1-2)[Gal(b1-4)GlcNAc(b1-3)Gal(b1-4)GlcNAc(b1-6)]Man(a1-6)[Gal(b1-4)GlcNAc(b1-3)Gal(b1-4)GlcNAc(b1-2)Man(a1-3)]Man(b1-4)GlcNAc(b1-4)GlcNAc
Procedure, shortened: as §1

[15] = target: Gal(b1-4)GlcNAc(b1-3)Gal(b1-4)GlcNAc(b1-3)Gal(b1-4)GlcNAc(b1-3)Gal(b1-4)GlcNAc(b1-2)Man(a1-3)[Gal(b1-4)GlcNAc(b1-3)Gal(b1-4)GlcNAc(b1-3)Gal(b1-4)GlcNAc(b1-3)Gal(b1-4)GlcNAc(b1-2)Man(a1-6)]Man(b1-4)GlcNAc(b1-4)[Fuc(a1-6)]GlcNAc
Procedure, shortened: as §1

[16] = target: Gal(b1-4)GlcNAc(b1-3)Gal(b1-4)GlcNAc(b1-3)Gal(b1-4)GlcNAc(b1-3)Gal(b1-4)GlcNAc(b1-3)Gal(b1-4)GlcNAc(b1-2)Man(a1-3)[Gal(b1-4)GlcNAc(b1-3)Gal(b1-4)GlcNAc(b1-3)Gal(b1-4)GlcNAc(b1-3)Gal(b1-4)GlcNAc(b1-3)Gal(b1-4)GlcNAc(b1-2)Man(a1-6)]Man(b1-4)GlcNAc(b1-4)GlcNAc
Procedure, shortened: as §1

[17] = target: Gal3S(b1-4)[Fuc(a1-3)]Glc6S
Procedure, shortened: as §1

Gal3S6S(b1-4)GlcNAc = target: Gal3S6S(b1-4)GlcNAc
Procedure, shortened: as §1

Gal6S(b1-4)Glc6S = target: Gal6S(b1-4)Glc6S
Procedure, shortened: as §1

[18] = target: Glc(a1-4)Glc(a1-4)Glc(a1-4)Glc
Procedure, shortened: as §1

[19] = target: GlcNAc(a1-4)Gal(b1-4)GlcNAc
Procedure, shortened: as §1

[20] = target: GlcNAc(a1-4)Gal(b1-4)GlcNAc(b1-3)Gal(b1-4)GlcNAc(b1-3)Gal(b1-4)GlcNAc
Procedure, shortened: as §1

[21] = target: GlcNAc(a1-4)Gal(b1-4)GlcNAc(b1-3)Gal(b1-4)[Fuc(a1-3)]GlcNAc(b1-3)Gal(b1-4)[Fuc(a1-3)]GlcNAc
Procedure, shortened: as §1

[22] = target: GlcNAc(b1-3)Gal(b1-4)GlcNAc(b1-3)Gal(b1-4)GlcNAc(b1-2)Man(a1-3)[GlcNAc(b1-3)Gal(b1-4)GlcNAc(b1-3)Gal(b1-4)GlcNAc(b1-2)Man(a1-6)]Man(b1-4)GlcNAc(b1-4)GlcNAc
Procedure, shortened: as §1

[23] = target: GlcNAc(b1-3)Gal(b1-4)GlcNAc(b1-3)Gal(b1-4)GlcNAc(b1-2)[GlcNAc(b1-3)Gal(b1-4)GlcNAc(b1-3)Gal(b1-4)GlcNAc(b1-6)]Man(a1-6)[GlcNAc(b1-3)Gal(b1-4)GlcNAc(b1-3)Gal(b1-4)GlcNAc(b1-2)Man(a1-3)]Man(b1-4)GlcNAc(b1-4)[Fuc(a1-6)]GlcNAc
Procedure, shortened: as §1

[24] = target: GlcNAc(b1-3)Gal(b1-4)GlcNAc(b1-3)Gal(b1-4)GlcNAc(b1-3)Gal(b1-4)GlcNAc(b1-2)Man(a1-3)[GlcNAc(b1-3)Gal(b1-4)GlcNAc(b1-3)Gal(b1-4)GlcNAc(b1-3)Gal(b1-4)GlcNAc(b1-2)Man(a1-6)]Man(b1-4)GlcNAc(b1-4)[Fuc(a1-6)]GlcNAc
Procedure, shortened: as §1

[25] = target: GlcNAc(b1-3)Gal(b1-4)GlcNAc(b1-3)Gal(b1-4)GlcNAc(b1-3)Gal(b1-4)GlcNAc(b1-3)Gal(b1-4)GlcNAc(b1-2)Man(a1-3)[GlcNAc(b1-3)Gal(b1-4)GlcNAc(b1-3)Gal(b1-4)GlcNAc(b1-3)Gal(b1-4)GlcNAc(b1-3)Gal(b1-4)GlcNAc(b1-2)Man(a1-6)]Man(b1-4)GlcNAc(b1-4)GlcNAc
Procedure, shortened: as §1

[26] = target: GlcNAc(b1-3)Gal(b1-4)GlcNAc(b1-6)[GlcNAc(b1-3)Gal(b1-3)]GalNAc
Procedure, shortened: as §1

[27] = target: GlcNAc(b1-4)[GlcNAc(b1-6)]GalNAc
Procedure, shortened: as §1

[28] = target: Kdn(a2-3)Gal(b1-4)[Fuc(a1-3)]GlcNAc
Procedure, shortened: as §1

[29] = target: Man(a1-2)Man(a1-2)Man(a1-6)[Man(a1-3)]Man
Procedure, shortened: as §1

Man(a1-3)[Man(a1-6)]Man = target: Man(a1-3)[Man(a1-6)]Man
Procedure, shortened: as §1

[30] = target: Man(a1-3)[Man(a1-6)]Man(a1-6)[Man(a1-3)]Man
Procedure, shortened: as §1

[31] = target: Neu5Ac(a2-3)Gal(b1-4)GlcNAc(b1-3)Gal
Procedure, shortened: as §1

[32] = target: Neu5Ac(a2-3)Gal(b1-4)GlcNAc(b1-3)Gal(b1-4)[Fuc(a1-3)]GlcNAc
Procedure, shortened: as §1

[33] = target: Neu5Ac(a2-3)Gal(b1-4)GlcNAc(b1-3)[Neu5Ac(a2-3)Gal(b1-4)GlcNAc(b1-6)]GalNAc
Procedure, shortened: as §1

[34] = target: Neu5Ac(a2-3)Gal(b1-4)[Fuc(a1-3)]GlcNAc(b1-3)Gal(b1-4)GlcNAc
Procedure, shortened: as §1

[35] = target: Neu5Ac(a2-3)Gal(b1-4)[Fuc(a1-3)]GlcNAc(b1-6)[Neu5Ac(a2-3)Gal(b1-3)]GalNAc
Procedure, shortened: as §1

[36] = target: Neu5Ac(a2-3)Gal6S(b1-4)[Fuc(a1-3)]GlcNAc
Procedure, shortened: as §1

[37] = target: Neu5Ac(a2-6)Gal(b1-4)GlcNAc(b1-2)Man(a1-3)Man(b1-4)GlcNAc(b1-4)GlcNAc
Procedure, shortened: as §1

[38] = target: Neu5Ac(a2-6)Gal(b1-4)GlcNAc(b1-2)Man(a1-6)[Man(a1-3)]Man(b1-4)GlcNAc(b1-4)GlcNAc
Procedure, shortened: as §1

[39] = target: Neu5Ac(a2-6)Gal(b1-4)GlcNAc(b1-3)Gal(b1-4)GlcNAc(b1-2)Man(a1-3)[Neu5Ac(a2-6)Gal(b1-4)GlcNAc(b1-3)Gal(b1-4)GlcNAc(b1-2)Man(a1-6)]GalNAc
Procedure, shortened: as §1

[40] = target: Neu5Ac(a2-6)Gal(b1-4)GlcNAc(b1-3)Gal(b1-4)GlcNAc(b1-3)Gal(b1-4)GlcNAc(b1-2)Man(a1-3)[Neu5Ac(a2-6)Gal(b1-4)GlcNAc(b1-3)Gal(b1-4)GlcNAc(b1-3)Gal(b1-4)GlcNAc(b1-2)Man(a1-6)]GalNAc
Procedure, shortened: as §1

[41] = target: Neu5Ac(a2-6)Gal(b1-4)GlcNAc(b1-3)GalNAc
Procedure, shortened: as §1

[42] = target: Neu5Ac(a2-8)Neu5Ac(a2-3)Gal(b1-4)Glc
Procedure, shortened: as §1

[43] = target: Neu5Ac(a2-8)Neu5Ac(a2-8)Neu5Ac(a2-3)Gal(b1-4)Glc
Procedure, shortened: as §1

[44] = target: Neu5Ac(a2-8)Neu5Ac(a2-8)Neu5Ac(a2-3)[GalNAc(b1-4)]Gal(b1-4)Glc
Procedure, shortened: as §1

B1: a L Fucosidase (Thermotoga maritima) (protein)
chain: MASMKPRYKPDWESLREHTVPKWFDKAKFGIFIHWGIYSVPGWATPTGELGKVPMDAWFFQNPYAEWYENSLRIKESPTWEYHVKTYGENFEYEKFADLFTAEKWDPQEWADLFKKAGAKYVIPTTKHHDGFCLWGTKYTDFNSVKRGPKRDLVGDLAKAVREAGLRFGVYYSGGLDWRFTTEPIRYPEDLSYIRPNTYEYADYAYKQVMELVDLYLPDVLWNNMGWPEKGKEDLKYLFAYYYNKHPEGSVNDRWGVPHWDFKTAEYHVNYPGDLPGYKWEFTRGIGLSFGYNRNEGPEHMLSVEQLVYTLVDVVSKGGNLLLNVGPKGDGTIPDLQKERLLGLGEWLRKYGDAIYGTSVWERCCAKTEDGTEIRFTRKCNRIFVIFLGIPTGEKIVIEDLNLSAGTVRHFLTGERLSFKNVGKNLEITVPKKLLETDSITLVLEAVEE
glycan array binding signal (z-score) [1]: 0.227
glycan array binding signal (z-score) [2]: -0.742
glycan array binding signal (z-score) [3]: -0.396
glycan array binding signal (z-score) [4]: 0.144
glycan array binding signal (z-score) [5]: 0.657
glycan array binding signal (z-score) [6]: -0.35
glycan array binding signal (z-score) [7]: 2.8
glycan array binding signal (z-score) [8]: 0.201
glycan array binding signal (z-score) [9]: 2.33
glycan array binding signal (z-score) [10]: 1.05
glycan array binding signal (z-score) [11]: 0.062
glycan array binding signal (z-score) [12]: -0.2
glycan array binding signal (z-score) (Gal(a1-2)Gal): -0.446
glycan array binding signal (z-score) (Gal(a1-3)GalNAc): -0.41
glycan array binding signal (z-score) (Gal(b1-3)GlcNAc(b1-2)Man): 0.366
glycan array binding signal (z-score) [13]: -0.509
glycan array binding signal (z-score) [14]: 1.93
glycan array binding signal (z-score) [15]: 0.731
glycan array binding signal (z-score) [16]: 0.594
glycan array binding signal (z-score) [17]: 0.443
glycan array binding signal (z-score) (Gal3S6S(b1-4)GlcNAc): 1.33
glycan array binding signal (z-score) (Gal6S(b1-4)Glc6S): -0.426
glycan array binding signal (z-score) [18]: 2.84
glycan array binding signal (z-score) [19]: -0.293
glycan array binding signal (z-score) [20]: 0.079
glycan array binding signal (z-score) [21]: 0.08
glycan array binding signal (z-score) [22]: 0.079
glycan array binding signal (z-score) [23]: 0.296
glycan array binding signal (z-score) [24]: 3.94
glycan array binding signal (z-score) [25]: -0.204
glycan array binding signal (z-score) [26]: 1.65
glycan array binding signal (z-score) [27]: -0.289
glycan array binding signal (z-score) [28]: 0.051
glycan array binding signal (z-score) [29]: -0.125
glycan array binding signal (z-score) (Man(a1-3)[Man(a1-6)]Man): 0.332
glycan array binding signal (z-score) [30]: 0.223
glycan array binding signal (z-score) [31]: -0.187
glycan array binding signal (z-score) [32]: 1.75
glycan array binding signal (z-score) [33]: 0.483
glycan array binding signal (z-score) [34]: 1.9
glycan array binding signal (z-score) [35]: 2.83
glycan array binding signal (z-score) [36]: -0.732
glycan array binding signal (z-score) [37]: 1.99
glycan array binding signal (z-score) [38]: 0.081
glycan array binding signal (z-score) [39]: 2.02
glycan array binding signal (z-score) [40]: 10.5
glycan array binding signal (z-score) [41]: 1.83
glycan array binding signal (z-score) [42]: -0.893
glycan array binding signal (z-score) [43]: 0.654
glycan array binding signal (z-score) [44]: 0.362
